# Measurements taken from PubChem BioAssay (NCATS).
# The source made the active and inactive calls. Where a call stands in place of a potency, no number is given. Calls follow the shape of the dose curve; as a rule, active = well fitted inhibition curve with a large enough effect; inconclusive = small, poorly fitted or top-dose-only effect; inactive = flat fitted curve, though single readings scatter.
# Biological target: Luciferin 4-monooxygenase (Photinus pyralis) (UniProt P08659)
# Experiment: Primary firefly luciferase (FLuc) qHTS assay for identification of artifact compounds. (AID 1845220); also: nearly all actives have a fitted effect of over 60% in size
# Conditions: purified firefly luciferase, luminescence, 5 min; series mostly up to 54.1 µM; activity change, negative = inhibition: at the top concentration
# Summary of the method: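 D-luciferin and ATP (10 uM each, final) in Tris acetate buffer pH 7.6 were incubated with compounds for 15 min at room temperature. The reaction was started with 10 nM Photinus pyralis luciferase and luminescence read after 5 min. Percent inhibition was fitted to a 4-parameter Hill equation.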
# Potency is read from the fitted curve at half-maximal effect.
Compound,outcome,"activity change, negative = inhibition",Potency
COc1c(Cl)cc2c([nH]c3cnccc32)c1NC(=O)c1cccnc1C,inactive,,
CN(C(=O)c1ccc(F)cc1C(F)(F)F)C1CCN(c2nnc(-c3ccnn3C)c3ccccc23)CC1,inactive,,
Cc1n[nH]c(C)c1Cc1sc2c(c1C(=O)N1C[C@H](O)CO1)c(=O)n(C)c(=O)n2CC(C)C,inactive,,
CC(C)(N)C(=O)N[C@H](COCc1ccccc1)C(=O)N1CCC2(CC1)CN(S(C)(=O)=O)c1ccccc12,,-1.31% (inactive),
CNC(=O)c1ccc(C)c(-n2c(C)cc(OCc3ccc(F)cc3F)c(Br)c2=O)c1,,-10.9% (inactive),
CN(C)c1ccc(C2Nc3ccc4ccccc4c3C3=C2C(=O)CC(C)(C)C3)cc1Br (configuration not stated),inactive,,
O=C(NOC[C@H](O)CO)c1ccc(F)c(F)c1Nc1ccc(I)cc1F,,4.89% (inactive),
C[C@H](NC(=O)Cc1cc(F)cc(F)c1)C(=O)N[C@@H]1C(=O)N(C)c2ccccc2-c2ccccc21,inactive,,
CN(C)C(=O)c1ccc(S(=O)(=O)c2ccc(NC(=O)[C@@](C)(O)C(F)(F)F)c(Cl)c2)cc1,inactive,,
CCCS(=O)(=O)Nc1ccc(F)c(C(=O)c2c[nH]c3ncc(Cl)cc23)c1F,,3.05% (inactive),
CCc1cc(Nc2nccc(-c3c(-c4ccc(OC)c(C(=O)Nc5c(F)cccc5F)c4)nc4ccccn34)n2)c(OC)cc1N1CCC(N2CCN(S(C)(=O)=O)CC2)CC1,,-4.63% (inactive),
COc1ccccc1[C@H](c1cccc2ccccc12)[C@@](C)(C#N)C(=O)N1CCC(c2cccc(C(F)(F)F)c2)CC1,,0.203% (inactive),
O=C(Nc1ccc(F)c(C(F)(F)F)c1)Nc1nnc(-c2ccncc2)s1,inactive,,
COc1cc2c(cc1OC)CN(CCc1ccc(NC(=O)c3cccc4c(=O)c5cccc(OC)c5[nH]c34)cc1)CC2,inactive,,
CCOc1cc(C(=O)Nc2ccc(Cl)c(-c3nc4ccccc4[nH]3)c2)cc(OCC)c1OCC,,3.82% (inactive),
C[C@@H]1CN(Cc2ccc(F)cc2)[C@@H](C)CN1C(=O)c1cc2c(C(=O)C(=O)N(C)C)cn(C)c2cc1Cl,inactive,,

Compound,outcome,"activity change, negative = inhibition",Potency
COc1cc2nccc(Oc3ccc(NC(=O)NC4CC4)c(Cl)c3)c2cc1C(N)=O,inactive,,
COc1cccc2cc(-c3nc(C4CCC(C(=O)O)CC4)n4ncnc(N)c34)[nH]c12 (configuration not stated),,0.407% (inactive),
Cn1cnc2c(F)c(Nc3ccc(Br)cc3Cl)c(C(=O)NOCCO)cc21,inactive,,
Cc1cnc(Nc2ccc(OCCN3CCCC3)cc2)nc1Nc1cccc(S(=O)(=O)NC(C)(C)C)c1,inactive,,
CC(C)OC(=O)C1=CN(C(=O)c2ccc(F)c(F)c2)CC(C)(C)c2c1[nH]c1ccccc21,,-9.41% (inactive),
Cc1cc(Nc2nc(N[C@@H](C)c3ncc(F)cn3)ncc2Cl)n[nH]1,inactive,,
COc1cc(Nc2ncc3c(n2)-c2ccc(Cl)cc2C(c2c(F)cccc2OC)=NC3)ccc1C(=O)O,,,inactive
CC[C@H](Nc1ncnc2nc[nH]c12)c1nc2cccc(F)c2c(=O)n1-c1ccccc1,inactive [at 11.6 µM],,
CCCc1nn(C)c2c(=O)[nH]c(-c3cc(S(=O)(=O)N4CCN(C)CC4)ccc3OCC)nc12,inactive,,
CS(=O)(=O)c1ccc(C(=O)Nc2ccc(Cl)c(-c3ccccn3)c2)c(Cl)c1,,-12.1% (inactive),
CNCc1ccc(-c2[nH]c3cc(F)cc4c3c2CCNC4=O)cc1,,-2.6% (inactive),
Clc1ccc(Nc2nnc(Cc3ccncc3)c3ccccc23)cc1,inactive,,
CNC(=O)c1ccccc1Sc1ccc2c(/C=C/c3ccccn3)n[nH]c2c1,,,1.9 µM (active)
CC[C@@H](C)[C@H](NC(=O)[C@H](CC1CCCCC1)NC(=O)c1ccno1)C(=O)N1CCC2(CCc3ccccc32)CC1,inactive,,
O=C(c1cc(Cc2n[nH]c(=O)c3ccccc23)ccc1F)N1CCN(C(=O)C2CC2)CC1,,-3.93% (inactive),
COc1nc(-c2ccc3c(c2)OCO3)n(-c2ccc(NC(=O)CSc3ccccc3)cc2)n1,,-4.57% (inactive),
